# PubChem BioAssay (Tox21)
# Unmarked numbers belong to inactive results. Inconclusive results are not listed. Where a call stands in place of a potency, no number is given. Calls of active or inactive are those of the source. Unless noted, calls come from the whole dose curve; as a rule, active = well fitted curve in the direction sought with a large enough effect in the repeat runs; inconclusive = weak or mixed curves; inactive = no such curve, though single readings can be large; an effect the other way counts as inactive or inconclusive.
# Tests used:
# [1] = qHTS assay for small molecules that induce genotoxicity in human embryonic kidney cells expressing luciferase-tagged ATAD5 (AID 651632); note: nearly all actives have a fitted effect of over 15% in size
# Procedure, shortened: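 Quantitative HTS in HEK293T expressing luciferase-tagged ATAD5, whose levels rise upon DNA damage. Exposure ran 16 hr at 37C and 5% CO2, with luminescence read 30 min after Amplite addition at room temperature.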
# [2] = qHTS assay for small molecule agonists of the p53 signaling pathway - cell viability (AID 651633; calls by dose curve; note: nearly all actives have a fitted effect of over 30% in size; note: potency is the fitted concentration of half-maximal effect)
# Procedure, shortened: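 p53RE-bla cells were treated with compound for 16 hours at 37 C. Cytotoxicity was then measured as CellTiter-Glo luminescence after 30 min at room temperature.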
# [3] = qHTS assay for small molecules that induce genotoxicity in human embryonic kidney cells expressing luciferase-tagged ATAD5 - cell viability (AID 651634; calls by dose curve; note: nearly all actives have a fitted effect of over 25% in size; note: potency is the fitted concentration of half-maximal effect)
# Procedure, shortened: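 After 15.5 hr incubation with compound at 37C, 5% CO2, HEK293T ATAD5-luciferase cells received CellTiter-Fluor reagent; fluorescence intensity was quantified following 30 min at 37C.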
# [4] = qHTS assay for small molecule disruptors of the mitochondrial membrane potential - cell viability (AID 720634; calls by dose curve;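 note: human HepG2 liver cancer cells; nearly all actives have a fitted effect of over 20% in size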)
# Procedure, shortened: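 ATP-based luminescent viability readout (CellTiter-Glo, 30 min, room temperature) in HepG2 cells multiplexed with the m-MPI membrane potential dye; compound exposure lasted 1 hr at 37 C.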
# [5] = qHTS assay for small molecule disruptors of the mitochondrial membrane potential (AID 720635); note: potency is the fitted concentration of half-maximal effect
# Procedure, shortened: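 HepG2 cells exposed to compound 1 hr at 37C, then Mito-MPS dye 30 min. Ratio read of aggregate (540/590 nm) versus monomer (490/535 nm) fluorescence.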
# [6] = qHTS assay to test for compound auto fluorescence at 590 nm (red) in HepG2 cells (AID 720674)
# Procedure, shortened: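 Seeding: 2,000 HepG2 cells/well, MEM/10% FBS, overnight 37 C. Dosing: compound vs DMSO. Incubation: 1 hr, 37 C, 5% CO2. Read: fluorescence 540 ex/590 em, Rose Bengal sodium as red reference.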
# [7] = qHTS assay to test for compound auto fluorescence at 535 nm (green) in HepG2 cells (AID 720675)
# [8] = qHTS assay to test for compound auto fluorescence at 460 nm (blue) in HEK293 cells (AID 720678)
# Procedure, shortened: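 Cells were seeded and left to adhere for 4-5 hr at 37C. Compounds were then pin-transferred. After an overnight incubation at 37C under 5% CO2, intrinsic fluorescence at 405/460 nm was measured and referenced to triamterene.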
# [9] = qHTS assay to test for compound auto fluorescence at 590 nm (red) in HEK293 cells (AID 720679)
# Procedure, shortened: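 Each well held 2,000 HEK293 cells in medium containing 10% dialyzed FBS. Following 4-5 hr attachment at 37C, 23 nL test compound or DMSO was added; plates sat overnight, and red fluorescence (540/590nm) was recorded.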
# [10] = qHTS assay to test for compound auto fluorescence at 535 nm (green) in HEK293 cells (AID 720680)
# [11] = qHTS assay to test for compound auto fluorescence at 460 nm (blue) in HEK293 cell free culture (AID 720681)
# Procedure, shortened: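 Compounds were added to cell-free DMEM with 10% FBS and fluorescence read directly. The blue channel used 405 nm excitation and 460 nm emission, with triamterene as the reference fluorophore.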
# [12] = qHTS assay to test for compound auto fluorescence at 535 nm (green) in HEK293 cell free culture (AID 720682)
# Procedure, shortened: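 Using fluorescein as calibrant, autofluorescence was quantified at 485/535 nm in cell-free DMEM containing 10% FBS after pintool addition of compound or vehicle.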
# [13] = qHTS assay to test for compound auto fluorescence at 590 nm (red) in HEK293 cell free culture (AID 720683)
# Procedure, shortened: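 Cell-free wells of DMEM with 10% FBS received compound, and intrinsic fluorescence was read at excitation/emission 540/590 nm. Values expressed as equivalence to Rose Bengal sodium.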
# [14] = qHTS assay to test for compound auto fluorescence at 590 nm (red) in HepG2 cell free culture (AID 720684)
# Procedure, shortened: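 Auto fluorescence equivalency versus Rose Bengal sodium, red channel Ex/Em 540/590 nm; compounds in cell-free MEM/10% FBS; DMSO vehicle control.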
# [15] = qHTS assay to test for compound auto fluorescence at 460 nm (blue) in HepG2 cell free culture (AID 720685)
# Procedure, shortened: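 Cell-free plates of MEM plus 10% FBS received 23 nL compound or DMSO vehicle; blue-channel (405/460 nm) intensity scored against triamterene as reference fluorophore.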
# [16] = qHTS assay to test for compound auto fluorescence at 535 nm (green) in HepG2 cell free culture (AID 720686)
# [17] = qHTS assay to test for compound auto fluorescence at 460 nm (blue) in HepG2 cells (AID 720687)
# Procedure, shortened: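 HepG2 cells in MEM with 10% FBS, attached overnight at 37 C, were exposed to compound or DMSO for 1 hr at 37 C, 5% CO2. Blue fluorescence was read at 405/460 nm, with triamterene as reference fluorophore.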
# [18] = biological target: Glucocorticoid receptor (Homo sapiens) (UniProt P04150); test: qHTS assay to identify small molecule antagonists of the glucocorticoid receptor (GR) signaling pathway (AID 720692; active = well fitted inhibition curve with a large enough effect in the signal ratio in the repeat runs, not every such curve was filed as active; the % refers to the signal ratio)
# Procedure, shortened: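 Quantitative HTS in antagonist format: HeLa cells expressing endogenous GR and a stably integrated GRE-bla reporter, stimulated with 5 nM dexamethasone (final) alongside test compounds for 18 h.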
# [19] = biological target: Glucocorticoid receptor (Homo sapiens) (UniProt P04150); test: qHTS assay to identify small molecule agonists of the glucocorticoid receptor (GR) signaling pathway (AID 720691; active = well fitted activation curve with a large enough effect in the signal ratio in the repeat runs, not every such curve was filed as active; the % refers to the signal ratio); settings: GR-bla HeLa, beta-lactamase reporter ratio, 18 h; activation: at 62.4 µM (top of the series) unless noted
# Procedure, shortened: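 Cells: GR-bla HeLa, endogenous GR with stably integrated GRE-beta-lactamase reporter. Treatment 18 h, 37 C, compounds delivered in DMSO. Detection via LiveBLAzer B/G FRET substrate, 2 h RT, fluorescence intensity.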
# [20] = qHTS assay for small molecule agonists of the p53 signaling pathway (AID 651631; calls by dose curve; note: potency is the fitted concentration of half-maximal effect; nearly all actives have a fitted effect of over 15% in size)
# Procedure, shortened: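 Stably transfected HCT-116 cells (beta-lactamase behind p53 response elements) get compounds after a 5 h settling period; 16 h later at 37 °C, FRET substrate is loaded and fluorescence read after 2 h.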
# Sequence of Glucocorticoid receptor (Homo sapiens) (P04150 whole entry, looked up): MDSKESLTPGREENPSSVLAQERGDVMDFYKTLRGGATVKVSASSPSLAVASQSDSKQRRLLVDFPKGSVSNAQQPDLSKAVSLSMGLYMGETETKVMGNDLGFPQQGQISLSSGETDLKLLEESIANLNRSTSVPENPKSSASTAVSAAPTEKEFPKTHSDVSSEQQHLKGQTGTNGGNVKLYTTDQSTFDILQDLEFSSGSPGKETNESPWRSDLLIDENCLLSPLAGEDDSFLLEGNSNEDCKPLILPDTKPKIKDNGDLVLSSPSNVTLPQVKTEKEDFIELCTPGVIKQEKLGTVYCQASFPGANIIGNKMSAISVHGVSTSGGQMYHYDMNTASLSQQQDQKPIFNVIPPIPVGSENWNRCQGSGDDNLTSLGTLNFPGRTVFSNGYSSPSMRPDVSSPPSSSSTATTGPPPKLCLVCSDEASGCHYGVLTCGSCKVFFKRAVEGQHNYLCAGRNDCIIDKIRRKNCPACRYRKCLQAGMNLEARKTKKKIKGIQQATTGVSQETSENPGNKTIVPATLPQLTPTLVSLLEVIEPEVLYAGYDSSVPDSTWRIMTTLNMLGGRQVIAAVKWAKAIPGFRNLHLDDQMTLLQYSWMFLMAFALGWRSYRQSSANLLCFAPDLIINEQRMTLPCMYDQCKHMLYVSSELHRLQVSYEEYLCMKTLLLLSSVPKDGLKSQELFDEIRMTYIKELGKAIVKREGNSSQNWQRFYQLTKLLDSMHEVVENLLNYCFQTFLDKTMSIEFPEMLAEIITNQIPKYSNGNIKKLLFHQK
structure (smiles),measurement,setting,value
COc1cc2nc(N(C)CCCNC(=O)C3CCCO3)nc(N)c2cc1OC (stereo unspecified),Potency,[1],inactive
same,Potency,[2],inactive
same,Potency,[3],inactive
same,Potency,[4],inactive
same,Potency,[5],inactive
same,"fluorescence, relative to Rose Bengal",[6],-0.119% [at 18.6 µM]
same,"fluorescence, % of fluorescein control",[7],-0.0701% [at 18.6 µM]
same,"fluorescence, % of triamterene",[8],-0.108% [at 18.6 µM]
same,"fluorescence, % of fluorescent control",[9],-0.585% [at 18.6 µM]
same,"fluorescence, % of fluorescein",[10],-0.0302% [at 18.6 µM]
same,"fluorescence, % of fluorescent control",[11],-0.0154% [at 18.6 µM]
same,activity change,[12],-0.131% [at 18.6 µM]
same,"fluorescence, % of fluorescent control",[13],-0.206% [at 18.6 µM]
same,"fluorescence, % of Rose Bengal",[14],-0.324% [at 18.6 µM]
same,"fluorescence, % of fluorescent control",[15],-0.0022% [at 18.6 µM]
same,"fluorescence, % of fluorescein control",[16],-0.0969% [at 18.6 µM]
same,"fluorescence, % of fluorescent control",[17],0.136% [at 18.6 µM]
same,Potency,[18],inactive
O=C(O)C(S)C(S)C(=O)O (stereo unspecified),Potency,[1],inactive
same,Potency,[2],inactive
same,Potency,[3],inactive
same,Potency,[4],inactive
same,Potency,[5],inactive
same,Potency,[6],inactive
same,Potency,[7],inactive
same,outcome,[8],inactive
same,Potency,[9],inactive
same,outcome,[10],inactive
same,outcome,[11],inactive
same,outcome,[12],inactive
same,Potency,[13],inactive
same,Potency,[14],inactive
same,outcome,[15],inactive
same,Potency,[16],inactive
same,outcome,[17],inactive
O=[N+]([O-])c1ccc(NCCO)c(OCCO)c1,Potency,[1],inactive
same,Potency,[2],inactive
same,Potency,[3],61.2 µM (active)
same,Potency,[4],inactive
same,Potency,[5],inactive
same,Potency,[6],inactive
same,Potency,[7],inactive
same,outcome,[8],inactive
same,outcome,[10],inactive
same,outcome,[11],inactive
same,outcome,[12],inactive
same,Potency,[13],inactive
same,Potency,[14],inactive
same,outcome,[15],inactive
same,Potency,[16],inactive
same,Potency,[19],inactive
same,Potency,[18],inactive
CN1C[C@H]2c3ccccc3Oc3ccc(Cl)cc3[C@@H]2C1,Potency,[20],29.8 µM (active)
same,Potency,[3],inactive
same,Potency,[4],inactive
same,Potency,[6],inactive
same,Potency,[7],inactive
same,outcome,[8],inactive
same,outcome,[10],inactive
same,outcome,[11],inactive
same,outcome,[12],inactive
same,Potency,[13],inactive
same,Potency,[14],inactive
same,outcome,[15],inactive
same,Potency,[16],inactive
same,outcome,[17],inactive
O=[N+]([O-])c1ccc2[nH]ncc2c1,Potency,[1],inactive
same,Potency,[2],inactive
same,Potency,[3],inactive
same,Potency,[4],inactive
same,Potency,[5],38.5 µM (active)
same,Potency,[6],inactive
same,Potency,[7],inactive
same,outcome,[8],inactive
same,Potency,[9],inactive
same,outcome,[10],inactive
same,outcome,[11],inactive
same,outcome,[12],inactive
same,Potency,[13],inactive
same,Potency,[14],inactive
same,outcome,[15],inactive
same,Potency,[16],inactive
same,outcome,[17],inactive
same,Potency,[19],inactive
CN(Cc1ccc(C(C)(C)C)cc1)Cc1cccc2ccccc12,Potency,[1],inactive
same,Potency,[2],23.7 µM (active)
same,Potency,[3],inactive
same,Potency,[4],inactive
same,Potency,[5],inactive
same,Potency,[7],inactive
same,outcome,[8],inactive
same,Potency,[9],inactive
same,outcome,[10],inactive
same,outcome,[11],inactive
same,Potency,[13],inactive
same,Potency,[14],inactive
same,outcome,[15],inactive
same,Potency,[16],inactive
same,Potency,[19],inactive
O=C1C(O)=C(O)C(=O)C(O)=C1O,Potency,[1],inactive
same,Potency,[2],inactive
same,Potency,[3],inactive
same,Potency,[4],inactive
same,Potency,[5],inactive
same,Potency,[6],inactive
same,Potency,[7],inactive
same,outcome,[8],inactive
same,Potency,[9],inactive
same,outcome,[10],inactive
same,outcome,[11],inactive
same,outcome,[12],inactive
same,Potency,[13],inactive
same,Potency,[14],inactive
same,outcome,[15],inactive
same,Potency,[16],inactive
same,outcome,[17],inactive
